Assay results: PubChem BioAssay (NCI)
About 83,000 compounds went through this panel and 20% of them were active in at least one assay; those are over-represented in the sample as a whole.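 How to read the values: 0–100, growth inhibition (40 = 60% inhibited); 0, no net growth; -100 to 0, cell death (-40 = 40% of starting cells died; -100 = all dead).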 Unmarked numbers belong to inactive results. Activity calls are given as the source filed them. How the source made its calls: active means growth percent below 10; inactive means the rest.

Tests used:
Experiment in all cases: NCI-60 one-dose screen, 48 h (100 = growth as untreated, 0 = no growth, -100 = all killed)
Details in all cases: 10 µM unless noted
[1] = test system: SR leukemia
[2] = test system: RPMI-8226 leukemia
[3] = test system: OVCAR-8 ovarian
[4] = test system: OVCAR-5 ovarian
[5] = test system: OVCAR-4 ovarian
[6] = test system: SK-OV-3 ovarian
[7] = test system: IGROV1 ovarian
[8] = test system: OVCAR-3 ovarian
[9] = test system: HS 578T breast
[10] = test system: NCI/ADR-RES ovarian
[11] = test system: T-47D breast
[12] = test system: BT-549 breast
[13] = test system: MDA-MB-435 melanoma
[14] = test system: MCF7 breast
[15] = test system: HCT-116 colon
[16] = test system: HCC-2998 colon
[17] = test system: KM12 colon
[18] = test system: SW-620 colon

SMILES	growth [1]	growth [2]	growth [3]	growth [4]	growth [5]	growth [6]	growth [7]	growth [8]	growth [9]	growth [10]	growth [11]	growth [12]	growth [13]	growth [14]	growth [15]	growth [16]	growth [17]	growth [18]
CC(=O)N(Cc1ccccc1)c1nc2ccc(O)c(CN(C)C)c2s1	106%	95.2%	103%	100%	97.6%	104%	93.9%	105%	92.6%	93.5%	85.2%	96.6%	99.7%	87.8%	102%	105%	102%	–
Cn1cc(C(=O)c2nc(-c3c[nH]c4ccc(Br)cc34)no2)c2cc(Br)ccc21	6.41% (active)	86.6%	48.6%	82.7%	-0.341% (active)	87.7%	69.5%	92.7%	80.3%	56.1%	71.8%	79%	63.3%	–	63.5%	103%	55.2%	-2.17% (active)
O=C(CCC(=O)c1nc2ncccc2[nH]1)NN1C(=O)CSC1c1ccc(Cl)cc1 (configuration not stated)	55.9%	87.1%	101%	106%	94.1%	100%	86.7%	98.7%	101%	100%	90.7%	120%	99.7%	87%	86%	112%	94.7%	–
CCn1cc(C2=C(c3cn(C)c4ncccc34)C(=O)NC2=O)c2cccnc21	59.4%	85.2%	82.5%	102%	69.3%	41.6%	64.5%	64.7%	–	78.2%	29.8%	32.9%	65%	38.3%	70.9%	91.4%	46.7%	92.4%
CNCc1cccc2c1OCCOCCN(C)C(=O)CN(C)S(=O)(=O)c1ccc(cc1)-c1cnc(N)c(n1)C(=O)N2	-16.9% (active)	88.8%	2.03% (active)	33.8%	42.4%	8.28% (active)	51.4%	-25.3% (active)	63.3%	102%	-9.54% (active)	92.4%	-91.8% (active)	11.6%	-69% (active)	28%	9.24% (active)	–
Cn1c(=O)c2c(nc(NC3=NS(=O)(=O)c4ccccc43)n2Cc2ccccc2)n(C)c1=O	108%	103%	99.5%	99.6%	103%	97.5%	95.5%	110%	96.5%	103%	115%	106%	101%	88.7%	103%	107%	99.9%	–
CC(C)(C)c1cc(C=Nc2cccc(C(F)(F)F)c2)c(O)c(C(C)(C)C)c1	77.7%	74.5%	88.1%	105%	97.3%	100%	105%	95%	102%	99.9%	88.5%	106%	108%	97.7%	94.1%	108%	102%	–
COc1ccc2cc(-c3ccc(-c4ccc(C(=N)N)s4)s3)ccc2c1	-14.5% (active)	-20.9% (active)	-32.6% (active)	-33% (active)	-45.6% (active)	97.2%	63%	-61.1% (active)	90.3%	-43% (active)	-9.45% (active)	98.6%	0.918% (active)	–	-29.5% (active)	-58.1% (active)	-14.5% (active)	-64.3% (active)
Cc1ccc(C)c2c1C(O)(C#Cc1ccccc1)c1ccccc1C2(O)C#Cc1ccccc1 (configuration not stated)	123%	18.9%	59.3%	81.3%	47.7%	75%	-12.5% (active)	63.3%	72.5%	71.1%	38.5%	68%	47.9%	28.9%	43.3%	87.4%	50.1%	–
Clc1ccc(-c2nc(-c3c[nH]c4ncccc34)cs2)cc1	85.4% [100 µM]	91.4% [100 µM]	29.7% [100 µM]	73.7% [100 µM]	28.3% [100 µM]	29.3% [100 µM]	72.7% [100 µM]	–	44.3% [100 µM]	41.2% [100 µM]	62.4% [100 µM]	47.2% [100 µM]	89.2% [100 µM]	66.7% [100 µM]	38.6% [100 µM]	90.2% [100 µM]	76.1% [100 µM]	74.3% [100 µM]
COc1cc2c(cc1O)[C@@]1(C)[C@H](c3ccccc3Br)OC(=O)N1CC2	86.6%	67.1%	88.2%	121%	76.6%	107%	111%	94.1%	–	83.8%	65.4%	92.8%	92.1%	99.1%	77.1%	99%	89.7%	104%
COc1ccc(NC(=O)c2cccc(C3CCc4c(cc(OC)c(OC)c4OC)O3)c2)cc1 (configuration not stated)	5.23% (active)	-24.2% (active)	35.1%	64.8%	53.1%	26.8%	37.6%	6.25% (active)	–	8.7% (active)	16%	25.9%	-10.5% (active)	11.3%	14.6%	50.7%	18.2%	29%
O=c1ccc2nc(C(F)(F)F)nn(-c3ccccc3)c-2c1	-11.3% (active)	45.8%	73.1%	102%	79.8%	79.3%	71.7%	-26.1% (active)	–	84%	-40.8% (active)	69.2%	62.3%	-49.3% (active)	35.2%	102%	96.8%	-63.3% (active)
COCC[C@H]1CCC/C=C/[C@@H]2C[C@H](O)C[C@H]2[C@H](O)/C=C/C(=O)O1	2.43% (active)	11.1%	5.65% (active)	9.73% (active)	26.6%	33.6%	16.1%	-47.8% (active)	–	3% (active)	-10.9% (active)	5.84% (active)	9.56% (active)	-8.53% (active)	-66.7% (active)	2.4% (active)	-51.4% (active)	-20.8% (active)
COc1ccc(-c2nnc(SCC(=O)Nc3ccc(/C(C)=N\O)cc3)n2-c2ccccc2)cc1OC	95.4%	91.6%	42.7%	97%	103%	4.74% (active)	70.9%	–	42.8%	90.6%	68%	65.2%	104%	69.2%	69.2%	94%	106%	115%
Cc1ccc(/C=C2\CN(C(=O)C(Cl)Cl)C/C(=C\c3ccc(C)cc3)C2=O)cc1	1.68% (active)	-19.3% (active)	4.74% (active)	-44.6% (active)	25%	29%	-58.8% (active)	-97.8% (active)	–	8.57% (active)	-29% (active)	-15.3% (active)	-75.1% (active)	–	-84.6% (active)	-89.6% (active)	-65.8% (active)	–
COC(=O)Cc1nc(C#N)c(N(C)C)o1	94.9%	102%	101%	94.7%	107%	92.7%	103%	–	87.1%	101%	89.6%	92.6%	103%	94.9%	97.1%	103%	94.7%	95.9%
